Shown are actives, neighbours in structure and some others; about 18% of the full set was active somewhere.
CtBP-E1A blk: blocks the CtBP interaction with E1A. AlphaScreen GST-E1A/His-CtBP binding, 1536-well; hits give low values. activity change, % (no concentration beside the values). 340,000 compounds, 0.49% hits. AID 651724; in the data active = activity change below about -65%; inconclusive = mostly about -30% to -63%
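Protein mix (5X: 125 nM each GST-E1A, His-CtBP) was incubated with pinned compound 2 h at 37 deg C in dark, in 50 mM Tris pH 8.0 buffer with 300 mM NaCl. Glutathione donor and nickel acceptor beads followed; AlphaScreen signal read after 1 h.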
TDP1 block: inhibitors of human tyrosyl-DNA phosphodiesterase TDP1 | Q9NUW8 | recombinant TDP1, AlphaScreen DNA substrate cleavage | Potency, µM (series often up to 130 µM), for the others: at the highest dose activity change, negative = inhibition, hits mostly inhibitors | 350,000 compounds, 0.28% hits; also: potency is read from the fitted curve at half-maximal effect; nearly all actives have a fitted effect of over 40% in size
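Compounds were preincubated with Tdp1 (1 nM final) for 15 min at room temperature before substrate (15 nM final) started a 5 min reaction; beads (10 ug/ml final) were then added for 10 min before AlphaScreen detection.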
TDP1 cell noCPT: qHTS for Inhibitors of human tyrosyl-DNA phosphodiesterase 1 (TDP1): qHTS in cells in absence of CPT; DT40 Tdp1-/- hTDP1 cells, no CPT, ATP luminescence, 48 h; Potency, µM (top dose mostly 46.2 µM), without a hit: at the highest dose activity change, negative = growth inhibition, usual class: inhibitors; 420,000 compounds, 15% hits; also: potency is read from the fitted curve at half-maximal effect; nearly all actives have a fitted effect of over 55% in size
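Stably hTDP1-transfected Tdp1-null chicken DT40 cells were treated with library compounds minus camptothecin and grown for at least 48 hr at 37 °C, after which cellular ATP was quantified by luminescence.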
IL1B secr inh: blocks inflammasome-driven IL-1 beta release | THP-1 LPS/ATP IL-1B secretion, AlphaLISA, 16 h; hits give low values | activity change, % at 57.5 µM | 360,000 compounds, 4.7% hits | AID 743279; in the data active = activity change below about -50%; inconclusive = mostly about -30% to -49%
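Secreted IL-1B measured by AlphaLISA bead assay after 16 h compound exposure of THP-1 cells; compounds (final up to 57.5 uM) added 1 h before LPS (250 ng/mL) and ATP (1.25 mM) stimulation; lower signal means less secretion.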
Six1-Eya2 inh: Six1/Eya2 interaction inhibition; AlphaScreen GST-Six1/His-Eya2 binding, biochemical; hits give low values; activity change, % (concentration not given with the values); 360,000 compounds, 0.56% hits; AID 651725; in the data active = activity change below about -65%; inconclusive = mostly about -30% to -63%
Target sequence (O00167 whole entry, looked up): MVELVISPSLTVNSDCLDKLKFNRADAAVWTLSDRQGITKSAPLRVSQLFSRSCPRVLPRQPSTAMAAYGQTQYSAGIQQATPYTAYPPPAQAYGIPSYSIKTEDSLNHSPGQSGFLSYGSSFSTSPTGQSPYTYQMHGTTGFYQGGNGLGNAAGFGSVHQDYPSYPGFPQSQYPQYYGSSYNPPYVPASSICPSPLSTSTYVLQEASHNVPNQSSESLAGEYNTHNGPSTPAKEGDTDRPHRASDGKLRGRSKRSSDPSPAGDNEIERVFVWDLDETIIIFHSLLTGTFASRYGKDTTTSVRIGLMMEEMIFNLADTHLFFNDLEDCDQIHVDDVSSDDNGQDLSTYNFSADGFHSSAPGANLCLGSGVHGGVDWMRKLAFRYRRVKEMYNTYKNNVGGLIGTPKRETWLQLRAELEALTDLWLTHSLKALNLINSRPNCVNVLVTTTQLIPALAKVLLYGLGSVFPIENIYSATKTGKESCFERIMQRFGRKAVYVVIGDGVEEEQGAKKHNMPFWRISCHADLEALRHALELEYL
Target sequence (Q15475 whole entry, looked up): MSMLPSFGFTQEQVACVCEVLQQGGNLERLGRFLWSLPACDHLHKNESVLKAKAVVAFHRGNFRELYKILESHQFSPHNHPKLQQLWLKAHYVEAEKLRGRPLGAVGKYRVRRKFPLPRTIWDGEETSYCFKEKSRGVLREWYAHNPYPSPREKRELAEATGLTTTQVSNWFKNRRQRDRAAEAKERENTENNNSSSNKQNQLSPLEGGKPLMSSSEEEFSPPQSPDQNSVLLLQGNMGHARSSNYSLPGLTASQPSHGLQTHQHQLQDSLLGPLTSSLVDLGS
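AlphaScreen with GST-Six1 and His-Eya2 (5X mix: 250 nM and 500 nM), glutathione donor and nickel acceptor beads; buffer 50 mM Tris pH 8.0, 300 mM NaCl, 1 mM TCEP; 1 h at 37 C in the dark.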
TDP1 cell CPT: growth inhibition of DT40 Tdp1-/-;hTDP1 cells with camptothecin (screen for TDP1 inhibitors); chicken DT40 Tdp1-/-;hTDP1 cells + 20 nM CPT, ATP luminescence, 48 h; AID 686979; 420,000 compounds, 12% hits; Potency, µM (doses to about 46.2 µM), for the others: at the top dose activity change, negative = growth inhibition, most hits filed as inhibitors; also: potency is read from the fitted curve at half-maximal effect; nearly all actives have a fitted effect of over 55% in size
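Chicken DT40 Tdp1-/- cells complemented with human TDP1, 400 cells/well, exposed to compounds plus 20 nM camptothecin for at least 48 h at 37 C; viability read as ATP content by CellTiter-Glo luminescence.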
* = called active by the depositor; i = inactive; ? = inconclusive; nt = no result given; [ ] = dose if it differs, or a comment. Unless noted, calls follow the shape of the dose curve; as a rule, active = well fitted curve in the direction sought with a large enough effect; inconclusive = small, poorly fitted or top-dose-only effect, or another doubt; inactive = no such curve, though single readings can be large; an effect the other way counts as inactive or inconclusive. % is scaled to controls: 0 for no effect and ±100 for the full control effect.

SMILES	CtBP-E1A blk	TDP1 block	TDP1 cell noCPT	IL1B secr inh	Six1-Eya2 inh	TDP1 cell CPT
Cc1ccnc(NC(=O)C2CCN(S(=O)(=O)c3ccc(Cl)c(C(F)(F)F)c3)CC2)c1	-24	-3%	?	-7	6	?
Cc1ccc(CN(C(=O)COc2ccc(Br)cc2)c2ccccn2)o1	nt	3%	16µM*	nt	nt	?
CN(C)c1ccc(NC2=C([N+](=O)[O-])CS(=O)(=O)C2)cc1	20	2%	-10%	12	-3	2%
O=[n+]1cc(-c2ccc(Br)cc2)n([O-])c2c1CCC2	-2	6%	?	20	7	?
Cc1cccc(OCC(=O)NCc2ccc3c(c2)CCN3C(=O)c2ccc(Cl)cc2)c1	nt	6%	-5%	nt	nt	-4%
OCCN(Cc1ccccc1)CC(O)COc1ccc(-c2ccccc2)cc1 (centres undefined)	0	5%	?	-76*	1	29µM*
O=C(CSc1nnc(-c2cc3ccccc3cc2O)n1Cc1ccco1)N1CCc2ccccc2C1	8	1%	?	-71*	-1	?
CCc1cccc(C)c1NC(=S)NCc1ccc2c(c1)cc(C)n2C	-26	-5%	16µM*	-24	?	21µM*
COc1ncc(-c2ccc(N3C(c4ccc([N+](=O)[O-])cc4)=Cc4ccccc4C3CC(C)=O)cc2)cn1 (centres undefined)	-2	nt	?	8	-13	?
COc1ccc(C)cc1NC(=O)CSc1nc2ccccc2nc1N1CC(C)OC(C)C1 (centres undefined)	11	nt	26µM*	5	2	23µM*
NC(=O)SCC(=O)Nc1ccc(Cl)c(Cl)c1	-2	4%	23µM*	-103*	-4	9.2µM*
C=CC(=O)N1C/C=C\C(c2ccc(OC)cc2)N(Cc2ccc(F)cc2)C(=O)C1 (centres undefined)	4	7%	-21%	-61*	-17	?
COc1ccc(CNC(=O)C2(C)Cc3c(-c4ccc5c(c4)OCO5)ccnc3O2)cc1OC (centres undefined)	-4	nt	16µM*	24	-9	?
N=c1c2c(n(Cc3ccccc3)c3c1CCC3)CCC2	-2	6%	0.58µM*	-28	3	1.6µM*
O=C(NCCc1ccccc1)c1ccc(Cl)c(S(=O)(=O)N2CCOCC2)c1	-14	4%	-29%	-23	-10	?
CC1=C(C(=O)N(C)C)CC(CC(=O)NC2CCCC2)C(=O)N1Cc1ccc(F)cc1 (centres undefined)	3	nt	-24%	2	-2	1%
COc1ccc(CNc2nc(-c3ccc(N(C)C)cc3)nc3ccccc23)c(OC)c1	nt	nt	4.1µM*	nt	nt	4.1µM*
Cc1oc(-c2ccc(Cl)cc2)nc1CS(=O)CC(=O)NCc1ccc2c(c1)OCO2 (centres undefined)	4	nt	-29%	-5	0	-4%
O=C(c1ccccc1)C(CN1CCCCC1)c1ccccc1 (centres undefined)	0	nt	2.1µM*	-102*	0	1.8µM*
COc1ccc(-c2cc(C(F)(F)F)n3nc(C(=O)Nc4cccc(C(F)(F)F)c4)c(Br)c3n2)cc1	nt	-1%[12.3 µM]	?	nt	nt	13µM*
Cc1cc(C)n(-c2ccc(C(=O)OCC(=O)Nc3ccc(S(=O)(=O)N4CCCCC4)cc3)cc2)n1	-7	10%	?	-12	-3	23µM*
CCOC(=O)c1c(C)[nH]c(C(=O)OCC(=O)Nc2ccc(OC)c(Cl)c2)c1C	-6	0%	-9%	-13	2	4%
COc1ccc(NC(=O)CN(c2ccc(OC)c(Cl)c2)S(=O)(=O)c2ccccc2)cc1	6	nt	?	-1	-4	?

Assay outcomes deposited in PubChem BioAssay by National Center for Advancing Translational Sciences (NCATS).
